Where “and” joins values, the source holds several entries; their conditions need not be identical. Equal entries are not always repeated. Values without a mark were called inactive. Results filed as inconclusive are left out. The source holds several records for some structures; these can differ, active in one and inactive in another. Calls of active or inactive are those of the source. Unless noted, calls come from the whole dose curve; as a rule, active = well fitted curve in the direction sought with a large enough effect; inconclusive = small, poorly fitted or top-dose-only effect, or another doubt; inactive = no such curve, though single readings can be large; an effect the other way counts as inactive or inconclusive.

Test [1] is described as follows: Cell Viability - MRC5 (AID 434; calls by dose curve;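 note: potency is the fitted concentration of half-maximal effect; potency reflects cytotoxicity seen as loss of intracellular ATP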). To be noted: MRC5 lung fibroblast viability, qHTS. An outline of the steps: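 MRC5 normal human lung fibroblasts, 1500 cells/well, exposed to compound for 40 hr at 37 C. Cellular ATP was read by CellTiter-Glo luminescence; data normalized to DMSO and 100 uM tamoxifen, with AC50 from Hill fits.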
(Quantitative high-throughput screening tests each substance at several concentrations.)

Test [2] can be described thus: Cellular Toxicity (caspase-3) HepG2 (AID 654).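 Note: cells exposed to compound for 16 hours before reading; 0% = DMSO alone and 100% = caspase signal from 100 µM tamoxifen.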 To be noted: HepG2 caspase-3 activation, luminescence; series mostly up to 92.2 µM. In a few lines: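 Cells plated 5 hr at 37 °C, compound added, incubated 16 hr at 37 °C. Caspase-Glo 3/7 reagent followed, 20 min at room temperature, then luminescence read. Activation scored as signal increase; AC50 from Hill fit.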
A short description of test [3]: Cellular Toxicity (caspase-3) HUV-EC-C (AID 656). To be noted: HUV-EC-C cells, caspase-3 activation (apoptosis); series mostly up to 92.2 µM. In a few lines: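 Luminescent caspase-3/7 activation (aminoluciferin substrate cleavage) in HUV-EC-C cells after 16 hr compound exposure, 37°C. Signal normalized to DMSO basal and 100 uM tamoxifen as 100%; AC50 from concentration-response fitted with the Hill equation.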

Test [4] is described as follows: Cellular Toxicity (caspase-3) SHSY5Y (AID 657). To be noted: SH-SY5Y caspase-3 activation; series mostly up to 91.7 µM. In a few lines: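 Luminescent caspase-3/7 readout (aminoluciferin release) in SH-SY5Y cells after 16 h compound exposure in complete medium. Activity scaled between DMSO basal and 10 uM staurosporine as 100%; concentration-response fitted to Hill equation for AC50.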

Test [5] in a line: Cellular Toxicity (caspase-3) Mesangial (AID 660).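 Note: combined caspase 3 and 7 activity read by Caspase-Glo luminescence.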 To be noted: mesangial cells, normalized: DMSO 0%, 100 µM tamoxifen 100%; series mostly up to 91.7 µM. In a few lines: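 Mesangial cells, 1000/well, 5 h settle at 37 °C; compound 16 h, 37 °C; Caspase-Glo 3/7 reagent 20 min RT; luminescence. Norm.: DMSO = 0%, tamoxifen 100 uM = 100%. AC50, Hill fit.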
The nature of test [6]: Cellular Toxicity (caspase-3) SK-N-SH (AID 661). To be noted: SK-N-SH caspase-3 activation, qHTS, DMSO as zero, staurosporine as full; series mostly up to 91.7 µM. In a few lines:
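Human neuroblastoma SK-N-SH, 1500 cells/well, 5 hr pre-incubation, then compound 16 hr, 37 °C. Caspase-Glo 3/7 reagent, 1 hr RT, luminescence. Norm. to DMSO/10 uM staurosporine; Hill-fit AC50.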

Test [7] can be described thus: Cellular Toxicity (caspase-3) H-4-II-E (AID 663). To be noted: H-4-II-E rat hepatoma; Potency: caspase-3 activation; series mostly up to 92.2 µM. An outline of the steps: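 Rat hepatoma H-4-II-E cells (1500/well) plated 5 hr, then exposed to compound titrations for 16 hr at 37 °C. Caspase-Glo 3/7 luminescence read after 20 min at RT; data normalized to DMSO and 100 uM tamoxifen, AC50 from Hill fits.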

Test [8] in a line: Cellular Toxicity (caspase-3) N2a (AID 665).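 Note: compound exposure lasted 16 h at 37 °C before readout.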 To be noted: N2a cells, luminescence, normalized: DMSO 0%, 10 µM staurosporine 100%; series mostly up to 92.2 µM. An outline of the steps: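 N2a cells, 1500/well, 5 h settle at 37 °C; cpd 16 h, 37 °C; Caspase-Glo 3/7, 1 h RT; luminescence. Norm: DMSO = 0, 10 uM staurosporine = 100%. AC50, Hill fit.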
Test [9] is described as follows: Cellular Toxicity (caspase-3) NIH 3T3 (AID 666).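 Note: 0% = DMSO basal and 100% = 100 µM tamoxifen stimulation.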 To be noted: NIH 3T3 caspase-3 activation, apoptosis/toxicity, 0% DMSO, 100% is 100 µM tamoxifen; series mostly up to 92.2 µM. In a few lines:
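Luminescence from aminoluciferin released by caspase-3/7 cleavage of a peptide substrate served as read-out. Mouse fibroblast NIH 3T3 cells were exposed to compounds over a concentration range for 16 hours, and AC50 values came from standard Hill modelling.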

Test [10] in a line: Cellular Toxicity (caspase-3) Renal Proximal Tubule (AID 667).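 Note: cells exposed to compound for 16 hours at 37 °C before detection.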 To be noted: renal proximal tubule cells, primary cells freshly taken from rat; Potency: caspase-3 activation; series mostly up to 91.7 µM. In a few lines: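 Luminescent caspase 3/7 signal from peptide-aminoluciferin cleavage measures apoptosis in freshly isolated rat kidney proximal tubule cells after 16 h compound exposure. Concentration-response data are normalized to DMSO and 10 uM staurosporine, and AC50 values come from Hill equation fits.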

A short description of test [11]: MultiTox-Fluor Cytotoxicity Assay - LYMP1-003 - Dead Cells (AID 961). Note: nearly all actives have a fitted effect of over 70% in size. Note: potency is the fitted concentration of half-maximal effect. To be noted: LYMP1-003 lymphoblastoid cells, dead-cell protease fluorescence; series mostly up to 92.2 µM. An outline of the steps: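 Acute toxicity is scored as increased dead-cell protease activity in human lymphoblastoid LYMP1-003 cells after 16 h compound exposure in complete culture medium. Activity is normalized to DMSO basal and 15 uM tetraoctylammonium bromide as full response.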

Test [12] is described as follows: MultiTox-Fluor Cytotoxicity Assay - LYMP1-003 - Live Cells (AID 962).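 Note: 0% = DMSO only and full loss = 92 µM tetraoctylammonium bromide; cytotoxic hits lower the live-cell protease signal.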 To be noted: LYMP1-003 lymphoblastoid cells, MultiTox-Fluor live-cell protease fluorescence; series mostly up to 92.2 µM. An outline of the steps: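 qHTS, 1536-well; 2500 cells/well LYMP1-003; 5 hr 37 C settle; cpd 16 hr 37 C; MultiTox-Fluor reagent 60 min RT; live-cell protease fluor. 405/510; Hill-fit AC50; tetraoctylammonium bromide pos. ctrl.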

Test [13] is described as follows: Cell Viability - LYMP1-003 - Assay at 24 hr (AID 963).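 Note: plate controls were DMSO only for no effect and tetraoctylammonium bromide positive control for full effect.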 To be noted: LYMP1-003 lymphoblastoid cell viability; series mostly up to 92.2 µM. An outline of the steps:
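Cells seeded at 2500/well, 5 hr at 37 C; compounds added; 24 hr at 37 C; CellTiter-Glo added, 30 min room temperature; luminescence read. Decrease in ATP taken as cytotoxicity, AC50 from Hill modelling.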

The nature of test [14]: Cell Viability - LYMP1-002 - Assay at 24 hr (AID 993). Note: % is set by controls: 0 for no effect and ±100 for the full control effect. To be noted: LYMP1-002 lymphoblastoid cells viability; series mostly up to 92.2 µM. An outline of the steps: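 Cells plated 2500/well, 5 hr 37 C; compounds added, 24 hr 37 C; CellTiter-Glo added, 30 min RT; luminescence read. Tetraoctylammonium bromide positive control. Hill-equation AC50.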
The nature of test [15]: qHTS Assay for Identification of Small Molecule Inducers of Hypoxia Response (AID 2120; active = well fitted curve in the direction sought with a large enough effect in the signal ratio, with a control signal flat, not every such curve was filed as active; the % refers to the signal ratio; note: potency is the fitted concentration of half-maximal effect; for activation: 0% is about no effect). To be noted: hypoxia response reporter cells, beta-lactamase ratio readout; series mostly up to 104 µM. An outline of the steps: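 ME-180 HRE-bla cells plated in Opti-MEM/0.5% dialyzed FBS, rested 4-5 h, then dosed with compound titrations by pin tool. After 17 h at 37 degrees C, CCF4 dye loaded 2.5 h at RT; 460/530 nm ratio gave %Activity and AC50.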

Test [16] deals with Peroxisome proliferator-activated receptor alpha (Homo sapiens) (UniProt Q07869). The experiment in a line: qHTS assay for small molecule agonists of the peroxisome proliferator-activated receptor alpha (PPARalpha) signaling pathway (AID 651778). Note: % of control where 0% means no effect. To be noted: PathHunter PPARalpha complementation, chemiluminescence, 6 h; max response: hits give high values. An outline of the steps: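 Enzyme-fragment complementation assay in which ligand-bound PPARalpha translocates and forms an active enzyme that generates chemiluminescence. Cells were plated overnight, exposed to compound for 6 hr at 37 C, and then given detection reagent for 60 min at room temperature.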

A short description of test [17]: qHTS assay for small molecule agonists of the antioxidant response element (ARE) signaling pathway measured by Nrf2-dependant transcriptional activity - cell viability counter screen (AID 720653; active = well fitted curve in the direction sought with a large enough effect in the repeat runs; an effect the other way counts as inactive or inconclusive; note: potency is the fitted concentration of half-maximal effect; for max response: % is set by controls: 0 for no effect and ±100 for the full control effect). To be noted: ARE-bla HepG2 viability, CellTiter-Glo ATP luminescence, 16 h; max response: hits give low values. In a few lines:
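ARE-bla HepG2 cells treated with compounds for 16 h at 37C; this counter screen measures viability as intracellular ATP by CellTiter-Glo luminescence after 30 min at room temperature.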

Test [18] can be described thus: qHTS assay for cell viability of the p53RE-bla HCT-116 cell line (AID 743292). Note: % is set by controls: 0 for no effect and ±100 for the full control effect; nearly all actives have a fitted effect of over 55% in size. To be noted: p53RE-bla HCT-116 viability, ATP luminescence, 16 h; series mostly up to 95 µM. In a few lines:
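Compound-exposed HCT-116 (p53RE-bla) cells, 4,000 per well, were kept 16 h at 37 C following a 5 h preincubation. Cell number was estimated from total ATP by CellTiter-Glo luminescence read after 30 min at room temperature.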

Test [19] can be described thus: Cell Viability - HUV-EC-C (AID 542). Note: % is set by controls: 0 for no effect and ±100 for the full control effect; nearly all actives have a fitted effect of over 35% in size. To be noted: HUV-EC-C endothelial cell viability, qHTS; series mostly up to 92.2 µM. In a few lines:
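qHTS cytotoxicity: HUV-EC-C, 1000 cells/well, 5 hr settle, compound 40 hr 37 °C, CellTiter-Glo, luminescence. AC50 via Hill equation.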

The nature of test [20]: MultiTox-Fluor Cytotoxicity Assay - LYMP1-001 - Dead Cells (AID 946).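 Note: 0% = DMSO and 100% = tetraoctylammonium bromide.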 To be noted: LYMP1-001 lymphoblastoid cells, dead-cell protease fluorescence; series mostly up to 92.2 µM. An outline of the steps:
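In this qHTS, 15 uM tetraoctylammonium bromide defined 100% and DMSO defined basal activity. Lymphoblastoid cells (LYMP1-001, 2500 per well) received compound for 16 hr at 37 C before a fluorogenic dead-cell substrate readout at 485/520 nm.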

Sequence of Peroxisome proliferator-activated receptor alpha (Homo sapiens) (Q07869 whole entry, looked up, the tested form may be a part): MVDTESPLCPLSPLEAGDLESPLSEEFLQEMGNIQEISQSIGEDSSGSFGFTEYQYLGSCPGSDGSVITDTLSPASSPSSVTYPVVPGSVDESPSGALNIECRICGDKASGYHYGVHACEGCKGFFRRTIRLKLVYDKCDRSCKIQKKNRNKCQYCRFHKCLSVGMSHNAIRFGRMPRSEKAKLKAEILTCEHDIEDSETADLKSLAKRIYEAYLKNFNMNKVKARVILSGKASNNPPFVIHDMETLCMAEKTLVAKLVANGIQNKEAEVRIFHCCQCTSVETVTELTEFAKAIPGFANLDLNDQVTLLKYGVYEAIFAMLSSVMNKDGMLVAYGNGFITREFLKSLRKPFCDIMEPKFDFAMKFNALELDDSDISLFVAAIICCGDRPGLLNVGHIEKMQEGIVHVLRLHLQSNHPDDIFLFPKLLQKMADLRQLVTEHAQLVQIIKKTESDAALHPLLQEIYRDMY

Regarding `Cc1c2ccccc2c(C)c2c1ccc1ccccc12`, the Potency in test [1] was 17.9 µM (active); in [11], 39.8 µM (active); in [15], 44.7 µM (active); in test [17], 44.7 µM (active). For the same compound, the Potency result in test [2], in test [3], in [4], in test [7], in test [10] and in test [12] was “inactive” in each case. Besides, the Potency result in [13], in test [14] and in test [18] was “inactive” in each case. Also, the result in test [5], in [6], in [8] and in test [9] was inactive. The max response in test [16] is 2.82% and -0.29%; in test [17], -7.46%.

In the case of `CC(=O)Nc1cccc(C)c1`, the Potency in test [1] is above 92 µM. For the same compound, the Potency entry in test [19], in test [2], in [3], in [4], in test [7] and in test [10] was “inactive” each time. Further, the Potency result in test [20], in test [11], in test [12], in [13], in test [14] and in test [15] was “inactive” in each case. The Potency result in test [18] is “inactive”. Also, the compound was called inactive in test [5], in test [6], in test [8] and in [9]. Also, the max response in [16] is -3.01%; in [17] it was -7.75%.

In the case of `C=CC(C)(O)CCCC(C)CCCC(C)CCCC(C)C` (stereo not drawn), in test [1], the Potency is above 92 µM. Further, the Potency result in test [19], in test [2], in [3], in test [4], in [7] and in test [10] was “inactive” each time. Moreover, the Potency result in [20], in [11], in test [12], in test [13], in [14] and in [15] was “inactive” in each case. The Potency result in [18] is “inactive”. The compound was classed as inactive in test [5], in test [6], in [8] and in [9]. For the same compound, the figures for the max response in [16] and in [17] were 2.41% and 0.618%, respectively.

Consider `CCOc1ccc2nc(N)sc2c1`, for which the Potency in test [1] was above 92 µM. The Potency entry in [19], in [2], in test [3], in test [4], in test [7] and in test [10] was “inactive” in each case. The Potency entry in [20], in [11], in [12], in test [13], in test [14] and in [15] was “inactive” in each case. Moreover, in test [18], the Potency result is “inactive”. Moreover, the outcome in test [5], in [6], in [8] and in test [9] was inactive. The max response in [16] is -0.23%; in test [17], -3.62%.

For `c1ccc(SCCSc2ccccc2)cc1`, in test [1], the Potency is above 92 µM. Moreover, the Potency entry in test [19], in test [2], in [3], in test [4], in test [7] and in test [10] was “inactive” each time. Also, the Potency result in [20], in test [11], in test [12], in [13], in test [14] and in test [15] was “inactive” throughout. Further, in [18], the Potency result was “inactive”. Besides, the call in [5], in [6], in test [8] and in test [9] was inactive. Besides, the figures for the max response in [16] and in test [17] were 2.97% and 1.28%, respectively.

Take `Nc1ccc(-c2ccc(N)c(O)c2)cc1O`: the Potency in [1] was above 92 µM. For the same compound, the Potency result in [19], in test [2], in [3], in [4], in test [7] and in [10] was “inactive” throughout. In addition, the Potency result in test [20], in test [11], in [12], in test [13], in [14] and in [15] was “inactive” in each case. Further, the Potency result in [18] is “inactive”. Also, the compound was classed as inactive in test [6], in test [8] and in test [9]. For the same compound, the max response in [16] is -5.39%; in test [17], 1.43%.

For the origin of these results see PubChem BioAssay (NCATS).
